Experimental data reported in PubChem BioAssay (NCI).
Compounds without any hit were thinned out: in the full panel of roughly 83,000, 20% have a hit.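 Negative percent growth values reflect cell death: -40 means 40% of the cells present at the start died, and -100 means all died.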 Values without a mark were called inactive. Calls of active or inactive are those of the source. Rule for the calls: active = growth percent below 10; inactive = the rest.

Columns and labels:
Assay in all cases: NCI-60 one-dose screen, 48 h (100 = growth as untreated, 0 = no growth, -100 = all killed)
Conditions in all cases: 10 µM unless noted
[1] = tested on: T-47D breast
[2] = tested on: MDA-MB-435 melanoma
[3] = tested on: SW-620 colon
[4] = tested on: MCF7 breast
[5] = tested on: HCT-116 colon
[6] = tested on: HCC-2998 colon
[7] = tested on: KM12 colon
[8] = tested on: MDA-MB-468 breast
[9] = tested on: BT-549 breast

Row | SMILES | growth [1] | growth [2] | growth [3] | growth [4] | growth [5] | growth [6] | growth [7] | growth [8] | growth [9]
1 | CN1CCN(Cc2ccc(C(=O)Nc3cccc(C#Cc4cccc5[nH]nc(N)c45)c3)cc2C(F)(F)F)CC1 | -70.4% (active) | -70.2% (active) | -38.3% (active) | -84% (active) | -90.4% (active) | -93.6% (active) | -68.8% (active) | -89.9% (active) | –
2 | CCOC(=O)C1=C(N)N(c2ccccc2)C2=C(C(=O)CC(C)(C)C2)C1c1ccc([N+](=O)[O-])cc1 (stereo not drawn) | 91.2% | 102% | 96.9% | 83.8% | 83.8% | 100% | 99.5% | 96.1% | –
3 | N/C(=N\c1nc2ccccc2s1)NC(=O)NCCCCCCO | 9.9% (active) | 41.2% | – | – | 36.9% | 82% | 55.1% | 2.33% (active) | 21.4%
4 | Cn1nc(C(F)(F)F)cc1-c1cc(Cl)c(COc2ccc(Cl)cc2)c(-c2ccc(Cl)c(C(F)(F)F)c2)c1O | 13.1% | -34.4% (active) | – | -14.3% (active) | -62.2% (active) | -33.1% (active) | -19.1% (active) | -23.9% (active) | -51.6% (active)
5 | O=C1Nc2ccc([N+](=O)[O-])cc2C1=Nc1ccccc1 | 84.1% | 111% | 102% | 85.4% | 106% | 112% | 105% | 109% | –
6 | CCN(CC)c1ccc(/C=N/Nc2nc(-c3ccc(C)cc3)cs2)c(O)c1 | 68.7% | 96.7% | 99.1% | 67.8% | 72.9% | 106% | 94.6% | – | –
7 | CC1=C(C(=O)c2ccccc2)C(c2cccc3ccccc23)n2c(nc3ccccc32)N1 (stereo not drawn) | 89.9% | 72.6% | – | 38.1% | 31.7% | 95.5% | 90.6% | -12.7% (active) | 61.1%
8 | CN1CCN(c2ccc3c(c2)nc(NNC(=O)c2cnccn2)c2cccn23)CC1 | -55.6% (active) | 5.71% (active) | 9.85% (active) | -39.1% (active) | -52.1% (active) | -44.5% (active) | 1.89% (active) | -42.2% (active) | –
9 | CN1CCc2c(sc3ncnc(N/N=C/c4ccc(Cl)cc4Cl)c23)C1 | 76.9% | -23.7% (active) | – | 3.77% (active) | -64.1% (active) | 24.1% | 24.8% | -67.5% (active) | -40.2% (active)
10 | CC(C)c1ccc2c(N)c(C(=O)Nc3ccc(C(F)(F)F)cn3)sc2n1 | 23.2% | 54.8% | – | 36.9% | 47.3% | 96.1% | 57% | 14.8% | 42.1%
11 | Cc1ncsc1-c1ccc(CNC(=O)[C@@H]2C[C@@H](O)CN2C(=O)[C@@H](NC(=O)C2(F)CC2)C(C)(C)C)c(OCCOCCOCCOCCOc2nc(Nc3cc(S(C)(=O)=O)ccc3N[C@@H](c3cccc4c3OC(F)(F)O4)c3ncccc3Cl)nc(N3CCNCC3)n2)c1 | 76.6% | 86.9% | – | 5.45% (active) | 69.5% | 71.2% | 71.2% | -19.8% (active) | -34.3% (active)
12 | CC(C)c1ccc2c(N)c(C(=O)Nc3cccc(C(F)(F)F)c3)sc2n1 | 51.8% | 82.5% | – | – | 81.4% | 73.1% | 43.2% | 13.2% | 112%
13 | CC(=O)Nc1ccc(-c2cn(-c3cccc(C(=O)Nc4ccc(N5CCN(C)CC5)cc4)c3)nn2)cn1 | 94% | 100% | – | 45.9% | – | 85% | 68.9% | -9.89% (active) | 74.6%
14 | CCN(CC)C(=O)N/C(N)=N/c1nc2ccccc2s1 | 12.6% | 37.5% | – | – | 43.4% | 88.2% | 73.9% | 5.79% (active) | 16.5%
15 | C[C@H](Nc1nc(NCCc2ccccc2)nc2ccccc12)c1ccccc1 | -55.1% (active) | -88.5% (active) | – | -87.4% (active) | -83.7% (active) | -98.7% (active) | -77.2% (active) | -96.3% (active) | -86.9% (active)
16 | CC(=O)NNc1ccc2nnc(-c3ccccc3)n2n1 | 105% | 103% | 90.6% | 94.8% | 107% | 100% | 104% | 101% | –
